Values joined by “and” are separate entries in the source; they are usually repeats but may differ in a detail not shown here. Identical values can stand only once. Results filed as inconclusive are left out. A call without a number means that no potency is given here. Active and inactive are the calls of the source. Calls come from the whole dose curve; as a rule, active = well fitted inhibition curve with a large enough effect in the repeat runs; inconclusive = weak or mixed curves; inactive = no such curve, though single readings can be large or run the other way.
What follows are molecules tested against Cytochrome P450 2C19 (Homo sapiens) (UniProt P33261) (assay: Cytochrome P450 Family 2 Subfamily C Member 19 (CYP2C19) small molecule antagonists: luciferase reporter qHTS assay (AID 1671197; note: nearly all actives have a fitted effect of over 65% in size)). Conditions: P450-Glo CYP2C19 enzyme, luciferin luminescence, 1 h; series mostly up to 115 µM.
Text: National Center for Advancing Translational Sciences [NCATS]
U.S. Environmental Protection Agency [EPA]
National Institutes of Environmental Health Sciences [NIEHS]
National Toxicology Program [NTP]
U.S. Food and Drug Administration [FDA]
Cytochrome P450 (CYP) enzymes are membrane-bound hemeproteins that play a key role in metabolism of drugs and xenobiotics. Evaluation of the effect of chemicals on CYP isozymes is useful to minimize the adverse drug reactions and toxicities in drug development process. Tox21 chemicals were tested for their effect on CYP enzyme activities by using P450-Glo (TM) screening systems (Promega Corporation, Madison, WI). These systems provide a luminescent method containing proluciferin substrates and are converted to luciferin products by CYP isozymes. The luciferin products formed are detected with a luciferin detection reagent, and the amount of light produced is proportional to CYP activity. P450-Glo (TM) CYP2C19 screening system (Catalog. No. V9880) was used to detect the compounds that interfere in CYP2C19 activity. The positive control compound used for CYP2C19 assay is ketoconazole (Sigma-Aldrich, St. Louis, MO).
Tox21 Assay Protocol Summary:
Two ul of enzyme-substrate mix was dispensed into medium binding white/solid 1536-well plates (Greiner Bio-One North America Inc., Monroe, NC) using a BioRaptr Flying Reagent Dispenser (FRD, Beckman Coulter, Brea, CA). Compounds dissolved in DMSO and positive control (ketoconazole) were transferred to the assay plates at 23 nl using a Pintool station (Wako, San Diego, CA). The assay plates were incubated at room temperature for 10 min. Then 2 ul of NADPH regeneration solution was added to each well of the assay plates using an FRD and incubated at 37C for 1 h. The reaction was stopped by adding 4 ul of detection reagent using an FRD and after 20 min incubation at room temperature the luminescence signal was measured using a ViewLux plate reader (Perkin Elmer, Shelton, CT). Data were expressed as relative luminescence units.
Potency is the fitted concentration of half-maximal effect.

Sequence of Cytochrome P450 2C19 (Homo sapiens) (P33261 whole entry, looked up): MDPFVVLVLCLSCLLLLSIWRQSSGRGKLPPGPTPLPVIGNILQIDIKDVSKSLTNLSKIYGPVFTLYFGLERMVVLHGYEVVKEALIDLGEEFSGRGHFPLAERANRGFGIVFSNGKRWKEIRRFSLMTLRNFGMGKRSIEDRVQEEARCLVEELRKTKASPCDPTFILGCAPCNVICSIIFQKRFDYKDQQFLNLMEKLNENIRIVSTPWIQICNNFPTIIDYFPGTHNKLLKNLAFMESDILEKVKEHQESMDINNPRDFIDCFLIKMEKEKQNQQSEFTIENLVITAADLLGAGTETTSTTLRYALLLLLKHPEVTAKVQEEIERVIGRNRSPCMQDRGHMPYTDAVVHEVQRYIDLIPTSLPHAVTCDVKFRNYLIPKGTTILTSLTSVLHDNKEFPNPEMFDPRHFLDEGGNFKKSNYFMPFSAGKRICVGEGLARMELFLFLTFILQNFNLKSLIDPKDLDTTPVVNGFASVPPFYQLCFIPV

**Q.** CC1=C(/C=C/C(C)=C/C=C/C(C)=C\C=O)C(C)(C)CCC1 was tested. Which Potency did it give?
**A.** 37.8 µM (active)

**Q.** For Nc1cc(Cl)c([N+](=O)[O-])cc1O, which Potency is on record?
**A.** inactive

**Q.** How did the Potency turn out when COC(=O)[C@]1(C)CCC[C@@]2(C)[C@H]1CC=C1C=C(C(C)C)CC[C@@H]12 was run?
**A.** 28.3 µM (active)

**Q.** With O=C1Nc2ccc(Cl)cc2[C@@](C#CC2CC2)(C(F)(F)F)O1 as the molecule, how does the Potency read?
**A.** 11 µM (active)

**Q.** For N#CSCSc1nc2ccccc2s1, which Potency is on record?
**A.** 39.9 µM (active)

**Q.** How did the Potency turn out when Oc1ccc(-c2ccccc2)c(Cl)c1 was run?
**A.** 22.4 µM (active)

**Q.** For S=P(N1CC1)(N1CC1)N1CC1, which Potency is on record?
**A.** 9.42 µM (active)

**Q.** CCCN(CCc1cccs1)[C@H]1CCc2c(O)cccc2C1 was tested. Which Potency did it give?
**A.** 2.45 µM (active)

**Q.** With C[Si](C)(C)Cl as the molecule, how does the Potency read?
**A.** inactive

**Q.** Which Potency does the source give for CN(Cc1cc(Br)cc(Br)c1N)C1CCCCC1 here?
**A.** 4.36 µM (active)

**Q.** For C=CC(=O)OCC(O)COc1ccccc1 (stereo not given), which Potency is on record?
**A.** 35.6 µM (active)

**Q.** Which Potency does the source give for CC(C)(C)c1cc(/C=C2\SC(=N)NC2=O)cc(C(C)(C)C)c1O here?
**A.** 20 µM (active)

**Q.** How did the Potency turn out when NC1(c2ccc(-c3nc4ccn5c(=O)[nH]nc5c4cc3-c3ccccc3)cc2)CCC1 was run?
**A.** inactive

**Q.** O=C1OC(=O)c2ccc3c4c(ccc1c24)C(=O)OC3=O was tested. Which Potency did it give?
**A.** inactive

**Q.** With C=CC(C)(CCC=C(C)C)OC(=O)/C=C/c1ccccc1 (stereo not given) as the molecule, how does the Potency read?
**A.** 6.33 µM (active)

**Q.** CCCCCCC(C)Nc1ccc(Nc2ccccc2)cc1 (stereo not given) was tested. Which Potency did it give?
**A.** 5.03 µM (active)

**Q.** How did the Potency turn out when C/C=C/C(=O)C1=C(C)CCCC1(C)C was run?
**A.** 79.6 µM (active)

**Q.** Which Potency does the source give for Cc1cc(=O)[nH]c(=O)[nH]1 here?
**A.** inactive

**Q.** Cn1cnc2ncnc(N)c21 was tested. Which Potency did it give?
**A.** inactive

**Q.** How did the Potency turn out when CC1(C)C(=O)N(Br)C(=O)N1Br was run?
**A.** inactive

**Q.** With CC1CCCCN1CCCOC(=O)c1ccc(OC2CCCCC2)cc1 (stereo not given) as the molecule, how does the Potency read?
**A.** inactive

**Q.** For CCCCCCCCCCOCC(O)CN (stereo not given), which Potency is on record?
**A.** 6.92 µM (active)

**Q.** Which Potency does the source give for O=c1cccc[nH]1 here?
**A.** inactive

**Q.** How did the Potency turn out when COc1ccc2sc(C(=O)Nc3nnn[nH]3)c(OC(C)C)c2c1 was run?
**A.** inactive

**Q.** With CCN(CC)CCSC(=O)C(c1ccccc1)c1ccccc1 as the molecule, how does the Potency read?
**A.** 6.92 µM (active)

**Q.** CCOC(=O)CC(C)O (stereo not given) was tested. Which Potency did it give?
**A.** inactive

**Q.** Which Potency does the source give for C=C(C)CCCC here?
**A.** inactive

**Q.** For CCN(CC)CCOc1ccc(C(O)(Cc2ccc(Cl)cc2)c2ccc(C)cc2)cc1 (stereo not given), which Potency is on record?
**A.** 38.9 µM (active)

**Q.** With C=CC(C)C#N (stereo not given) as the molecule, how does the Potency read?
**A.** inactive

**Q.** Which Potency does the source give for O=Cc1ccc(F)cc1 here?
**A.** inactive

**Q.** For C=CC(=O)OCCN(CC)CC, which Potency is on record?
**A.** inactive

**Q.** How did the Potency turn out when C=C[C@](C)(O)CC[C@@H]1[C@@]2(C)CCCC(C)(C)[C@@H]2CC[C@@]1(C)O was run?
**A.** 1 µM (active)

**Q.** CCCCCCCC(OC)OC was tested. Which Potency did it give?
**A.** inactive

**Q.** With CCCC(C)CCC(C)=O (stereo not given) as the molecule, how does the Potency read?
**A.** inactive

**Q.** Which Potency does the source give for CC(=O)c1ccccc1N here?
**A.** inactive

**Q.** For CCCCCCCCCCCCCCNCCO, which Potency is on record?
**A.** inactive

**Q.** For Cc1cnccn1, which Potency is on record?
**A.** inactive

**Q.** How did the Potency turn out when COc1ccc(-n2nc(CCC(=O)N(C)O)cc2-c2ccc(Cl)cc2)cc1 was run?
**A.** 8.71 µM (active)

**Q.** Which Potency does the source give for CCCC(=O)OCC(COC(=O)CCC)OC(=O)CCC here?
**A.** 20 µM (active)

**Q.** How did the Potency turn out when CSc1ccc2c(c1)N(CCC1CCCCN1C)c1ccccc1S2 (stereo not given) was run?
**A.** 17.8 µM (active) and 21.9 µM (active)
